# Reference: PubChem BioAssay (NCATS)
# “And” between values parts separate entries of the source, which are not always exact repeats. Equal values may be shown once. Inconclusive results are not listed. Entries that show only a call come without a potency. The source made the active and inactive calls. Unless noted, calls come from the whole dose curve; as a rule, active = well fitted curve in the direction sought with a large enough effect; inconclusive = small, poorly fitted or top-dose-only effect, or another doubt; inactive = no such curve, though single readings can be large; an effect the other way counts as inactive or inconclusive.
# Assays:
# [1] = target: Cytochrome P450 1A2 (Homo sapiens) (UniProt P05177); experiment: p450-cyp1a2 (AID 410; calls by dose curve; note: potency is the fitted concentration of half-maximal effect)
# Cytochrome P450 1A2 (Homo sapiens), sequence (P05177 whole entry, looked up): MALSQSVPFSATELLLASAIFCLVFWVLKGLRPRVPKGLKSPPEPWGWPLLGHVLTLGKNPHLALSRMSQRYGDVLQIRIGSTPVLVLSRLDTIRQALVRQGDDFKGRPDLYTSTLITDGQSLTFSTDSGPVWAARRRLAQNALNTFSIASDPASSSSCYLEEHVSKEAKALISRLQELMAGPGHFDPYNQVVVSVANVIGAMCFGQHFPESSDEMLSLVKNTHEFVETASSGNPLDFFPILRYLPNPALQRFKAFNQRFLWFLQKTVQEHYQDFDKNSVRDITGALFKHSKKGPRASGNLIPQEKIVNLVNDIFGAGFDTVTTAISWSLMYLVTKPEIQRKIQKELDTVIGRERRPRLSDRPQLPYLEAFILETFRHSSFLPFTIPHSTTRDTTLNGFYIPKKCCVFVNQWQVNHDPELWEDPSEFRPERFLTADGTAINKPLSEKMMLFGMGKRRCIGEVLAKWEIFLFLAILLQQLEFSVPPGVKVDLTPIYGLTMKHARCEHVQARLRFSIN
# Outline: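 20nM CYP1A2, 100uM Luciferin-ME (=Km), 100mM KPO4; cpd 10 min RT; +NADPH regen, 60 min RT; stop/detect 20 min; luminescence. Normalized to furafylline 57 uM = full inhibition.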
# [2] = NFAT Signaling Pathway (AID 444; active = well fitted curve in either direction with a large enough effect, not every such curve was filed as active;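 note: carbachol stimulus at about its EC50 of 1 µM final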); conditions: Jurkat NFAT-bla M1, carbachol, beta-lactamase ratio, 5 h; at 38 µM (top of the series)
# Outline: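 Jurkat cells carrying an NFAT-driven β-lactamase reporter and co-transfected muscarinic M1 receptor were treated with compound plus carbachol (1 uM final, an EC50 level) for 5 h at 37 °C. CCF4 loading followed for 1 h at RT; 460/530 nm ratio gave %activity.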
# [3] = target: Glucocorticoid receptor (Homo sapiens) (UniProt P04150); experiment: GR-GFP Redistribution (AID 450;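 active = compounds whose dose series gives a full or clear partial fitted curve of increased nuclear translocation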; note: potency is the fitted concentration of half-maximal effect); conditions: U2OS GR-GFP nuclear translocation, laser cytometry, 2 h
# Glucocorticoid receptor (Homo sapiens), sequence (P04150 whole entry, looked up, the tested form may be a part): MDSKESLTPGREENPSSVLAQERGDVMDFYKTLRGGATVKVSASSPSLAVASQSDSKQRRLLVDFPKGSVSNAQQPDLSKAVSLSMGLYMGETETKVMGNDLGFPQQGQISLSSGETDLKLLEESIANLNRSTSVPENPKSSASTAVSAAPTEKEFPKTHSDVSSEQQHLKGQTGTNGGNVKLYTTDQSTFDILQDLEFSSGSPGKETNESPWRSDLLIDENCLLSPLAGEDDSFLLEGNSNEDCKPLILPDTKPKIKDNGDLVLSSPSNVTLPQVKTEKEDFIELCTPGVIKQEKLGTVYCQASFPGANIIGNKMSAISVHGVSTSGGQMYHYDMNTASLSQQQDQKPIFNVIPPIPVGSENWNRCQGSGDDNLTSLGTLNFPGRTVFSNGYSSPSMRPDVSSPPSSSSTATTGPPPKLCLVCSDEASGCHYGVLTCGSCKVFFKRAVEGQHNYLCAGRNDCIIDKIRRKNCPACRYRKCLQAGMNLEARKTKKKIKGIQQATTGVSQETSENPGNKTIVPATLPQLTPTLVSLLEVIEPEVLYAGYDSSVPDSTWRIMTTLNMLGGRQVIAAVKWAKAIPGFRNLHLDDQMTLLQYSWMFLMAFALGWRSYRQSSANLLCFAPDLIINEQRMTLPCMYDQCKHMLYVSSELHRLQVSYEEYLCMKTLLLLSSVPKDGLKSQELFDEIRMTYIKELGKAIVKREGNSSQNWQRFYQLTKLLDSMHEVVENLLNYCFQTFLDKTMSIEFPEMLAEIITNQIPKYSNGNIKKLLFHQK
# [4] = target: Glucocorticoid receptor (Homo sapiens) (UniProt P04150); experiment: GR-EFC Redistribution (AID 451; calls by dose curve; note: potency is the fitted concentration of half-maximal effect); conditions: CHO-K1 GR-EFC translocation, beta-gal luminescence, 2 h
# Outline: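 CHO-K1 cells stably expressing nuclear-localized β-gal enzyme acceptor and GR fused C-terminally to the enzyme donor fragment; ligand-driven nuclear translocation restores β-gal by complementation. Compounds titrated up to 46 uM final, 2 h at 37 °C; luminescence read.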
# [5] = target: Mitogen-activated protein kinase 10 (Mus musculus) (UniProt Q61831); experiment: JNK3 AlphaScreen Assay (AID 530; active = well fitted curve in either direction with a large enough effect, not every such curve was filed as active;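 note: kinase came from lysate of stimulated human HepG2 cells; potency is the fitted concentration of half-maximal effect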)
# Outline: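 Biotinylated GST-cJun(1-79) served as substrate for JNK3 in HepG2 lysates stimulated with IL-1beta and TNF-alpha. ATP was 10 uM final, pH 7.6. Ser73 phosphorylation was quantified by AlphaScreen (680 nm excitation).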
# [6] = target: 3',5'-cyclic-AMP phosphodiesterase 4B (Homo sapiens) (UniProt Q07343); experiment: qHTS Assay for Inhibitors of PDE-IV (AID 607; active = well fitted activation curve with a large enough effect in the main read-out, with a control signal flat, not every such curve was filed as active)
# 3',5'-cyclic-AMP phosphodiesterase 4B (Homo sapiens), sequence (Q07343 whole entry, looked up): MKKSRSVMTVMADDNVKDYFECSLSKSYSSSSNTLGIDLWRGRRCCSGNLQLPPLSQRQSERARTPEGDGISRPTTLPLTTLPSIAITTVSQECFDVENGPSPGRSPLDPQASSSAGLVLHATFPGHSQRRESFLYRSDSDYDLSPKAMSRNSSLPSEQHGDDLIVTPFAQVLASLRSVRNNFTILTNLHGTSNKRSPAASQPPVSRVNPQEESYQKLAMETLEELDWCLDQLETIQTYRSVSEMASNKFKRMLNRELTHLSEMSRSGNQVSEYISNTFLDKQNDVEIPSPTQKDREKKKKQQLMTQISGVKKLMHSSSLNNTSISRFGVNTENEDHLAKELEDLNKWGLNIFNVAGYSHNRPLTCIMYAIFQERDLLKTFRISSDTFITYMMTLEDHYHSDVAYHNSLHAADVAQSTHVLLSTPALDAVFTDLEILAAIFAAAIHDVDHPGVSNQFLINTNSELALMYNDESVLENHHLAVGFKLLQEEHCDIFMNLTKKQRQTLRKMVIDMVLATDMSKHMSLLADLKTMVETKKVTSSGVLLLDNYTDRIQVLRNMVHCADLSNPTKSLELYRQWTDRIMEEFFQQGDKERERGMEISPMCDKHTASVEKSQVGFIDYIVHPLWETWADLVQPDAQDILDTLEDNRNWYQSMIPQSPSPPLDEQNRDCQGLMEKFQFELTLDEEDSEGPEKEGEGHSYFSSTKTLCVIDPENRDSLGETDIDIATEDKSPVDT
# Outline: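 Live HEK293 cells with a modified cyclic nucleotide-gated (CNG) channel report intracellular cAMP via membrane-potential dye fluorescence (ex 535/em 590 nm). Endogenous PDE-IV was targeted. Compounds were tested at up to 22.9 uM final; RO 20-1724 100 uM served as control.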
# [7] = target: Guanine nucleotide-binding protein G(i) subunit alpha-1 (Homo sapiens) (UniProt P63096); experiment: qHTS Assay for Inhibitors of RGS12 GoLoco Motif Activity (Green Fluorophore) (AID 879);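 note: negative values mean loss of peptide binding seen as reduced polarization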
# Guanine nucleotide-binding protein G(i) subunit alpha-1 (Homo sapiens), sequence (P63096 whole entry, looked up): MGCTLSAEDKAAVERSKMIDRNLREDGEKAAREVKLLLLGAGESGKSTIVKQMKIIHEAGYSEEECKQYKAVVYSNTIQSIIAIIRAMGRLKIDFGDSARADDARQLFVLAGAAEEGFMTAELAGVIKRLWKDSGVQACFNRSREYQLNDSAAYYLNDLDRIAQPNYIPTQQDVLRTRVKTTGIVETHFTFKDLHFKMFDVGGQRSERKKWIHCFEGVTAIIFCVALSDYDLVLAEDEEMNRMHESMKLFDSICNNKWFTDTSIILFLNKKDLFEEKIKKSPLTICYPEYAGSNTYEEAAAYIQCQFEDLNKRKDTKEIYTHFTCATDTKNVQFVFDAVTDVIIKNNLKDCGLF
# Outline: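 A drop in FITC polarization marked displacement of the FITC-tagged RGS12 GoLoco peptide (10 nM) from Gαi1 (50 nM). Compounds were incubated 10 min at room temperature in Tris pH 7.5 buffer containing 150 mM NaCl, 0.1 mM GDP and 0.05% NP40; unlabeled peptide titration served as control.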
# [8] = target: Cytochrome P450 2C9 (Homo sapiens) (UniProt P11712); experiment: qHTS Assay for Inhibitors and Substrates of Cytochrome P450 2C9 (AID 883); note: nearly all actives have a fitted effect of over 60% in size
# Outline: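 CYP2C9 deoxyluciferin hydroxylation, 37C, 60 min with NADPH regeneration; 10nM enzyme, 100uM Luciferin-H (KM). Glo detection reagent stopped reaction; luminescence normalized to sulphaphenazole (57uM) full inhibition.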
# [9] = target: Cytochrome P450 3A4 (Homo sapiens) (UniProt P08684); experiment: qHTS Assay for Activators of Cytochrome P450 3A4 (AID 885); note: nearly all actives have a fitted effect of over 65% in size
# Outline: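 Using 20nM recombinant human CYP3A4 in potassium phosphate (200mM), substrate Luciferin-PPXE at 25uM, luminescent luciferin detection followed a 60-min RT NADPH reaction; data scaled to 57 uM ketoconazole.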
# [10] = target: Cytochrome P450 2D6 (Homo sapiens) (UniProt P10635); experiment: qHTS Assay for Inhibitors and Substrates of Cytochrome P450 2D6 (AID 891);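 note: luciferin methyl ether substrate demethylated by CYP2D6 with NADPH regeneration; nearly all actives have a fitted effect of over 60% in size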
# Cytochrome P450 2D6 (Homo sapiens), sequence (P10635 whole entry, looked up): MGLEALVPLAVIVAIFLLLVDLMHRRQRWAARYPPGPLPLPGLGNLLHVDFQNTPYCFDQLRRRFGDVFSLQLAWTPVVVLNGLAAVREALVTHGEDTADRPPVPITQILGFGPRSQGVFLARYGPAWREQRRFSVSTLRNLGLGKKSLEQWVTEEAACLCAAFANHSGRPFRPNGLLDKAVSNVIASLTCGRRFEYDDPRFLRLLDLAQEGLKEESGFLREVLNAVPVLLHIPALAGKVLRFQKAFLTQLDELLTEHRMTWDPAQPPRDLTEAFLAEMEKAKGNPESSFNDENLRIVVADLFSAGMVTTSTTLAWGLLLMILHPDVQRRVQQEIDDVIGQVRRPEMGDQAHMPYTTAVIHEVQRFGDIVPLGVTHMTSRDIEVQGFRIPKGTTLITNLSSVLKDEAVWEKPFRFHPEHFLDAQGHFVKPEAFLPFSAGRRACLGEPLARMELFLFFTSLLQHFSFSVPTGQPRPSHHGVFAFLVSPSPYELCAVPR
# Outline: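 Luminescent read-out of luciferin formed by 5 nM human CYP2D6 demethylating 30 uM Luciferin-ME EGE (Km level) over 60 min at room temperature after NADPH regeneration addition. Data normalized to full inhibition by 1.43 uM quinidine.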
# [11] = qHTS Assay for Identification of Small Molecule Agonists for Thrombopoietin (TPO) Signaling Pathway (AID 917)
# Outline: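 Quantitative HTS for pathway activators: compounds were pin-transferred onto IL-3-starved Ba/F3 cells expressing human TPO receptor, TPO was added at its EC50 (26 pM final), and after 24 hrs at 37 C reporter luciferase was measured.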
# [12] = target: Muscarinic acetylcholine receptor M1 (Rattus norvegicus) (UniProt P08482); experiment: qHTS Assay for Antagonists of Acetylcholine Muscarinic M1 Receptor: Kinetic Measurement of Intracellular Calcium Response (AID 943);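 note: Fluo-4 calcium signal as peak divided by basal fluorescence over 4 min; nearly all actives have a fitted effect of over 75% in size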
# Muscarinic acetylcholine receptor M1 (Rattus norvegicus), sequence (P08482 whole entry, looked up): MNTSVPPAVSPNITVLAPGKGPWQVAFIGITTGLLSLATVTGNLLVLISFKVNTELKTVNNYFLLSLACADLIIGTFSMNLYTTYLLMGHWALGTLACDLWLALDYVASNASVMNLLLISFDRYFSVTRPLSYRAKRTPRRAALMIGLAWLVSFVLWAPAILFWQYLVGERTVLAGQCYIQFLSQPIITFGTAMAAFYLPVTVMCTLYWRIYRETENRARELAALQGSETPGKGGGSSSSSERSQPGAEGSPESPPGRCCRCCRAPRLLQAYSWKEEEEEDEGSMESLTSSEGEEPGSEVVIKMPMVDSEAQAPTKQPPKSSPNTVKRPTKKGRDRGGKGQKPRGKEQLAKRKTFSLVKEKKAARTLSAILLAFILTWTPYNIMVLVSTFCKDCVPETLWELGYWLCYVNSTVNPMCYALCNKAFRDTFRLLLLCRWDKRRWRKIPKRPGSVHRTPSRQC
# Outline: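 Read-out: peak over basal Fluo-4 fluorescence, kinetic at 1 Hz for 4 min after EC80 carbachol (100 nM final). Rat M1-CHO cells, dye loaded 1 h at 37C, compound added 10 min before agonist.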
# [13] = target: Pyruvate kinase PKM (Homo sapiens) (UniProt P14618); experiment: qHTS Assay for Activators of Human Muscle Pyruvate Kinase (AID 954; active = well fitted curve in the direction sought with a large enough effect, not every such curve was filed as active)
# Pyruvate kinase PKM (Homo sapiens), sequence (P14618 whole entry, looked up): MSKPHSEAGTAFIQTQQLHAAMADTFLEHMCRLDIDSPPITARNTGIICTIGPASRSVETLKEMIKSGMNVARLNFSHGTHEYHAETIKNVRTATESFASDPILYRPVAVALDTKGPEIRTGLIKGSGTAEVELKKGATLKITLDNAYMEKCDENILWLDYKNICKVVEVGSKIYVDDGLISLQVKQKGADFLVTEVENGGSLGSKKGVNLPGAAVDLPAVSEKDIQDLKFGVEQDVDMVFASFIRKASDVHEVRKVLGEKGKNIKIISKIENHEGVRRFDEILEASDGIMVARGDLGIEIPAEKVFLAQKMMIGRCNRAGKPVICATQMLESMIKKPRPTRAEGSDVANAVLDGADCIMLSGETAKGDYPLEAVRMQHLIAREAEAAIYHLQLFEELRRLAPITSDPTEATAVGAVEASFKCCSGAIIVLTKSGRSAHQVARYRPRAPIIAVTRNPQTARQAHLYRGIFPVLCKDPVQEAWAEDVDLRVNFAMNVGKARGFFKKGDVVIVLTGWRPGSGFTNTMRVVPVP
# Outline: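 Screening used highly purified human pyruvate kinase M2 under submaximal activity, with PEP at its Km and ADP below Km. After an hour at room temperature, ATP was read by luciferase luminescence.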
# [14] = target: Pyruvate kinase PKM (Homo sapiens) (UniProt P14618); experiment: qHTS Assay for Inhibitors of Human Muscle Pyruvate Kinase (AID 958); conditions: purified human PKM enzyme activity
# Outline: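 Compound pinned into substrate mix (0.5 mM PEP, 0.1 mM ADP), then 0.1 nM PKM2 added; 1 h, RT. Stop/detection luciferase reagent added, luminescence read. Normalized to no-inhibition and no-enzyme or reference-inhibitor controls.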
# [15] = target: Pyruvate kinase (Leishmania mexicana) (UniProt Q27686); experiment: qHTS Validation Assay for Activators of Leishmania Mexicana Pyruvate Kinase (AID 959)
# Pyruvate kinase (Leishmania mexicana), sequence (Q27686 2-499 E452W): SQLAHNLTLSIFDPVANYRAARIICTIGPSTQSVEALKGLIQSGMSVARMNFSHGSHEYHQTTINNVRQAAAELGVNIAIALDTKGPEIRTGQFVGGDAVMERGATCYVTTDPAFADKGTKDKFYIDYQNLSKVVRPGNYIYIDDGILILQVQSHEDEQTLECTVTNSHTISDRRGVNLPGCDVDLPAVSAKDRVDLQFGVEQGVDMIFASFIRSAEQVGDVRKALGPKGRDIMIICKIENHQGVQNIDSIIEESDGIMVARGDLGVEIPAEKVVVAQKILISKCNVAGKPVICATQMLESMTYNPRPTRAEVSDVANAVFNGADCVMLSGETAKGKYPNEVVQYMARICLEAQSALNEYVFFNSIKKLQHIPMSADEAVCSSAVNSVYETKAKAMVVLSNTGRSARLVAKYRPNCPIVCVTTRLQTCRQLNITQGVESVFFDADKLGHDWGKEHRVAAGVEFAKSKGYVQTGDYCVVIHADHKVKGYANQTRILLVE
# Outline: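 Eight-point qHTS titrations in triplicate, data normalized to DMSO neutral control. Reaction: 0.2 nM LmPYK E451W mutant, 0.5 mM PEP, 0.1 mM ADP, 7 mM MgCl2, pH 7.2, one hour at room temperature; luminescent ATP detection.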
# [16] = target: alpha-glucosidase (Oryza sativa, rice) (UniProt Q653V4); experiment: Counterscreen for Glucocerebrosidase Inhibitors: qHTS Assay for Rice alpha-Glucosidase at pH 5.0 (AID 997)
# Outline: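 Endpoint fluorogenic assay at pH 5.0: compounds (0.7 nM to 77 uM) titrated against 4 nM rice enzyme and 400 uM 4-MU-alpha-glucoside for 20 min at room temperature; NaOH/glycine stop, read ex 365/em 440 nm, Hill-fitted AC50.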
# [17] = qHTS Assay for Lipid Storage Modulators (AID 1519; calls by dose curve); conditions: Drosophila S3 cells, BODIPY lipid droplet/cell ratio, laser cytometry, cells loaded with oleic acid
# Outline: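 Cells seeded at 5,000 per well were treated with compounds over a concentration series and loaded with oleic acid (400 uM, as added). Lipid droplet fluorescence (488 nm excitation, 500-530 nm channel) was read by laser-scanning cytometry and normalized to 20 uM Triacsin C.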
# [18] = target: DNA repair nuclease/redox regulator APEX1 (Homo sapiens) (UniProt P27695); experiment: qHTS Validation Assay for Inhibitors of the Human Apurinic/apyrimidinic Endonuclease 1 (APE1) (AID 1705;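 note: TAMRA fluorescence gain over two minutes as APE1 cuts a quenched THF abasic duplex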)
# DNA repair nuclease/redox regulator APEX1 (Homo sapiens), sequence (P27695 whole entry, looked up): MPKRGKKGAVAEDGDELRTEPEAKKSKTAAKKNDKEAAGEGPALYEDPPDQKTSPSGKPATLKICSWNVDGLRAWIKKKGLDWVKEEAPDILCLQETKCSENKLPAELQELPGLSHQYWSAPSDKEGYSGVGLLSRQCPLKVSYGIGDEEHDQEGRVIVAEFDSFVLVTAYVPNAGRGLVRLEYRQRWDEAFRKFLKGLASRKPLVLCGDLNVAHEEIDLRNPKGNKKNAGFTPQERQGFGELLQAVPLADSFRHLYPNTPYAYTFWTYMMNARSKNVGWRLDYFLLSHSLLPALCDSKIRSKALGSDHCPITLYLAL
# Outline: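 Endonuclease activity of human APE1 is followed as dequenching when the enzyme incises a tetrahydrofuran abasic site in a short duplex labelled 5'-TAMRA/3'-BHQ-2 (50 nM final), after 15 min enzyme–compound preincubation at room temperature.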
# [19] = Counterscreen for APE1 Inhibitors: Fluorescent Dye Displacement Validation Assay (AID 1707)
# Outline: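 Loss of Thiazole Orange fluorescence marks promiscuous DNA binders. The dye (250 nM) is mixed with 50 nM abasic-site dsDNA in pH7.5 Tris buffer containing MgCl2, then compounds are added and emission is read once.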
smiles,measurement,setting,value
N#C/C(=C\c1ccc(O)c(O)c1)C(=O)Nc1ccccc1,Potency,[1],2 µM (active) and 501 nM (active)
same,"activity change, negative = inhibition",[2],6.23% (inactive)
same,Potency,[3],> 46 µM (inactive)
same,Potency,[4],> 46 µM (inactive)
same,Potency,[5],12.6 µM (active)
same,Potency,[6],inactive
same,outcome,[7],inactive
same,Potency,[8],inactive
same,Potency,[9],inactive
same,Potency,[10],inactive
same,Potency,[11],inactive
same,Potency,[12],inactive
same,outcome,[13],inactive
same,Potency,[14],25.1 µM (active)
same,Potency,[15],inactive
same,outcome,[16],inactive
same,"activity change, negative = inhibition",[17]; at 57.5 µM (top of the series),-21.4% (inactive)
same,max response,[17]; measured here: cell count channel max response,-56.6%
same,max response,[17]; measured here: lipid channel max response,-66.1%
same,Potency,[18],inactive
same,Potency,[19],inactive
